Test results as given in ChEMBL document CHEMBL3433997, “St. Jude Leishmania screening dataset” (2016).
Several values for one entry are separate records, joined by “and”; a condition that tells them apart may be missing. Identical values can stand only once.

target: Glucose transporter (Leishmania mexicana) (UniProt O61059); test: ST_JUDE_LEISH: Cytotoxicity at 2uM final concentration against transgenic Leishmania Mexicana promastigotes LmGT2 that are glucose transport deficient and complemented with the L. Mexicana glucose transporter 2. Activity is measured by DNA content using SYBR green in vitro; type: functional

Row | SMILES | inhibition
1 | Cc1cccc(CNc2ncc(C)c(NCCC(=O)Nc3ccccc3)n2)c1 | 6.61%
2 | CCc1ccc(-c2nc3cc(NC(=O)c4ccc([N+](=O)[O-])o4)ccc3o2)cc1 | 0.78%
3 | N#Cc1ccc(N(CCOC(=O)c2ccccc2)Cc2ccccc2C(F)(F)F)cc1C(F)(F)F | -0.51%
4 | CC1(C)N=C(NC(=O)c2ccc([N+](=O)[O-])cc2)N=C(N)N1OCc1ccc2ccccc2c1 | -0.07%
5 | Cc1cccc2nc(-c3cccc(-c4cccc(CN5CCN(c6ccncc6)CC5)c4)c3)[nH]c12 | 0.37%
6 | O=S(=O)(NCCN1CCCC1)c1ccc(-c2cccc(CNCc3ccc(F)cc3)c2)cc1F | 4.01%
7 | CC(C)CCN1CCC(Oc2ccc(NC(=O)c3ccccc3)cc2Cl)CC1 | 2.86%
8 | CCOC(=O)c1nc(-c2cccnc2)[nH]c1NC(=S)NCc1ccccc1 | 3.75%
9 | O=C(c1ccc(OCCn2ccnc2)cc1)N1CCC(c2ccc(Br)cc2)C1 (stereo unspecified) | 0.49%
10 | O=S(=O)(c1ccc(OC(F)(F)F)cc1)C1CC2CCC(C1)N2S(=O)(=O)c1ccc(Cl)c(C(F)(F)F)c1 (stereo unspecified) | 10.4%
11 | N#Cc1ccc2c(c1)CN(CC[C@H]1CC[C@H](NC(=O)/C=C/c3c[nH]c4ccccc34)CC1)CC2 | 5.69% and -2.35%
12 | CS(=O)(=O)c1ccc(CCNCc2ccc(-c3ccc(CN(C(=O)c4ccco4)C4CCN(Cc5ccccc5)CC4)cc3)nc2)cc1 | 4.41%
13 | C[C@H](NC(=O)c1c(OC2CN(C(c3ccccc3)c3ccccc3)C2)c(-c2ccccc2)nc2ccccc12)C1CCCCC1 | 0.33%
14 | CCCN(CCC)CCCNc1ccc(C(=O)Nc2ccc(OCC)cc2)cc1[N+](=O)[O-] | 5.32%
15 | NCC(NC(=O)c1ccc(-c2c[nH]c3ncccc23)s1)c1ccccc1 (stereo unspecified) | 25.9%
16 | FC(F)(F)c1ccc2[nH]c(-c3ccc(-c4cccc(CNCCc5cccnc5)c4)s3)nc2c1 | 4.6%
17 | CCC(C)CN1CCCN(c2ccc(NC(=O)c3cccs3)cc2)CC1 (stereo unspecified) | 5.89%
18 | FC(F)(F)c1cccc(CNC2CCN(CC3CCCCC3)CC2)c1 | 3.27%
19 | CCCCCN1CCCN(Cc2cccc(NC(=O)c3ccc(Cl)c(Cl)c3)c2)CC1 | 2.58%
20 | CCOc1ccc(NC(C)=O)c(O)c1 | 3.62%
21 | CC(C)Cc1nc(N)nc(N)c1-c1ccc(Cl)cc1 | 5.17%
22 | COc1ccc(N2CCN(CCCCNC(=O)c3ccc(NC(=O)c4ccc(OC(F)(F)F)cc4)cc3)CC2)c(OC)c1 | 6.29%
23 | Cc1cccc2nc(-c3ccc(-c4cccc(NC(=O)Nc5ccsc5)c4)s3)[nH]c12 | 1.03%
24 | Cc1ccc(CN2CCCN(Cc3cccc(NC(=O)c4ccc(Cl)c(Cl)c4)c3)CC2)cc1 | -0.82%
25 | Cc1cc(N2CCOCC2)nc2ccc(NC(=O)c3ccc(Cl)c([N+](=O)[O-])c3)cc12 | 2.75%
26 | CCN(CC)CCCNc1nccc(N2CCc3ncnc(Nc4ccc(OCc5cccc(F)c5)c(Cl)c4)c3C2)n1 | 7.87%
